The source of these data is PubChem BioAssay (NCATS).

Active and inactive are the calls of the source. No stated cut-off is given here; in the data, active means potency below about 10 µM; inactive means the rest.
Potency means the concentration at half of the fitted maximal effect.

In this assay the target is Lysosomal acid glucosylceramidase (Homo sapiens) (UniProt P04062). As to the kind of experiment: Glucocerebrosidase-p2 (AID 348). Particulars: purified GBA, blue fluorogenic substrate, 40 min. The text has this: Beta-glucocerebrosidase catalyzes the hydrolysis of beta-glucocerebroside to glucose and ceramide. The inherited deficiency of beta-glucocerebrosidase results in Gaucher disease, which is characterized by a wide variety of symptoms including hepatosplenomegaly, anemia, thrombocytopenia, bony lesions and bone marrow infiltration with characteristic storage cells, known as Gaucher cells. There are also forms of the disorder affecting the central nervous system. Patients with the same genotypes can manifest with diverse clinical presentations and it is believed that improper folding and trafficking of beta-glucocerbrosidase may contribute to the phenotypes observed.
Chain of Lysosomal acid glucosylceramidase (Homo sapiens) (P04062 whole entry, looked up): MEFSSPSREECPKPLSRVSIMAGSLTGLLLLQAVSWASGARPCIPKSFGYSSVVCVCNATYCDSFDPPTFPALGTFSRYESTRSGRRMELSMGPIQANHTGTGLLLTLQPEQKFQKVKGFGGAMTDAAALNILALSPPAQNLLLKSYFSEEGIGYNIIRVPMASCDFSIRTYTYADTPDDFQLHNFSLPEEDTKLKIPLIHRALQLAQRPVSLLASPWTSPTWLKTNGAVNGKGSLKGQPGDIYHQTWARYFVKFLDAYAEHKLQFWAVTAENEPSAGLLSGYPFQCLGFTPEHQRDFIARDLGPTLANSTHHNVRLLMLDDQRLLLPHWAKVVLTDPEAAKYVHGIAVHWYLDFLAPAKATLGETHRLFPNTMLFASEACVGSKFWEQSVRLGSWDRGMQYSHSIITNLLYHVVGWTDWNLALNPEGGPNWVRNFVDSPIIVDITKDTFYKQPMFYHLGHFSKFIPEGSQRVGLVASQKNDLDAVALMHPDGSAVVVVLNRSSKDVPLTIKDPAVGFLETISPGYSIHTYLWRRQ
Low molecular weight molecules, acting as chaperones, may potentially restore trafficking of misfolded beta-glucocerebrosidase from the endoplasmic reticulum to the lysosomes, thereby enhancing functional lysosomal beta-glucocerebrosidase activity.
Using normal beta-glucocerebrosidase, an assay was developed to screen for small molecule inhibitors that could potentially act as molecular chaperones on the mutant forms [developed with NIH investigator Dr. Ellen Sidransky#s laboratory]. Two pro-fluorescent substrates were chosen for two screens against a small molecule library. One beta-glucocerebrosidase assay used Resorufin beta-D-Glucopyranoside (Marker Gene Technology Inc.), generating a red fluorescent product. The second assay used […] fluorescent product. The Km for the Resorufin beta-D-Glucopyranoside and Fluorescein di-beta-D-Glucopyranoside were determined to be 71.2 uM and 855 uM, respectively. The IC50 values of Conduritol B Epoxide, a known glucocerebrosidase inhibitor, were determined to be 87.5 uM and 117 uM, respectively. The use of two difference pro-fluorescent substrates in the screens helped to eliminate false positives. All compounds were screened in a titration series resulting in AC50s (e.g., IC50s or EC50s). Data normalization and AC50 calculations were accomplished using GeneData software.
NCGC Assay Protocol Summary
Both enzyme and substrate were diluted in buffer composed of 50mM citric acid/KH2PO4, 10mM sodium taurocholate and 0.01% tween-20 at pH 5.9. The final concentration of the enzyme was 0.2 nM in both assays. The compound library was titrated in 7 to 15 concentrations for the primary screens with a final concentration ranging from 0.6 nM to 50 uM. This particular assay protocol is for the "blue" substrate, and it was performed in 1536-well plate format as follows:
Blue fluorescence substrate assay:
1 uL substrate (final concentration of 80 uM)
Incubate at room temperature (RT) for 40 minutes
3 uL stop solution (1 M NaOH and 1 M glycine in water)
Read the plate in Viewlux plate reader (Ex=365(10) and Em=440(10)).
As to `CCNc1ncc2nc(-c3ccccc3)c(=O)n(Cc3cccs3)c2n1`, the Potency was > 11.4 µM (inactive).
For `CN(C)Cc1ccccc1-c1cc(NC2CC2)ncn1`, the Potency is > 11.4 µM (inactive).
Under `Cc1noc(C)c1-c1nc(N2CCNCC2)c2ccccc2n1` stands > 11.4 µM (inactive); under `CC(C)NC(=O)N1CCC2(CC1)CCN(C(=O)c1cccc(F)c1)CC2`, > 11.4 µM (inactive).
On to `Cc1cccc(CNc2ncnc3ccc(-c4cccc(C#N)c4)cc23)c1`, for which the Potency is > 11.4 µM (inactive).
As to `Cc1noc(C)c1C(=O)N1CCC2(CC1)CN(C(=O)Nc1cccc(F)c1)C2`, the Potency is > 11.4 µM (inactive).
As for `COc1ccc(Oc2ncc3ncc(=O)n(C[C@H]4CCCO4)c3n2)cc1`, the figure is > 11.4 µM (inactive).
For the compound `CC(C)NC(=O)N1CC[C@@]2(CCCN(C(=O)c3cc(C(F)(F)F)cc(C(F)(F)F)c3)C2)C1`, the Potency is > 11.4 µM (inactive).
Under `COC(=O)N1CCC2(CCN(C(=O)NC(C)C)CC2)CC1` stands > 11.4 µM (inactive); under `CC(=O)N1CCC[C@@]2(CCN(c3ncccn3)C2)C1`, > 11.4 µM (inactive).
In the case of `CN(C)c1ccnc(-c2cccc(NS(C)(=O)=O)c2)n1`, the Potency was > 11.4 µM (inactive).
Under `COc1ncc2ncc(=O)n(C[C@H]3CCCO3)c2n1` stands > 11.4 µM (inactive).
Regarding `CS(=O)(=O)N1CCC2(CCN(c3cccc(-c4ccccc4)c3)CC2)CC1`, the Potency is > 11.4 µM (inactive).
As for `N#Cc1cccc(NC(=O)N2CC[C@@]3(CCCN(C(=O)c4ccncc4)C3)C2)c1`, the figure is > 11.4 µM (inactive); as for `COCC(=O)N1CCC2(CC1)CCN(C(=O)Nc1cccc(F)c1)CC2`, > 11.4 µM (inactive); as for `CC(C)CN1CC[C@@]2(CCCN(C(=O)c3cnccn3)C2)C1`, > 11.4 µM (inactive).
On to `Cc1noc(C)c1-c1cc(Nc2ccc(F)cc2)ncn1`, for which the Potency is > 11.4 µM (inactive).
As for `Cc1noc(C)c1C(=O)N1CCC2(CC1)CCN(c1cccc(-c3ccccc3)c1)CC2`, the figure is > 11.4 µM (inactive); as for `O=C(c1cc(C(F)(F)F)cc(C(F)(F)F)c1)N1CCC2(CCN(Cc3nccs3)CC2)CC1`, > 11.4 µM (inactive); as for `COc1ccc(-n2c(=O)c(-c3cccs3)nc3cnc(N(C)C)nc32)cc1`, > 11.4 µM (inactive).
For the compound `COc1ccc(Oc2ncc3nc(C)c(=O)n(-c4ccccc4)c3n2)cc1`, the Potency is > 11.4 µM (inactive).
As for `COc1ccc(C(=O)N2CCC3(CC2)CN(C(=O)Nc2cccc(C#N)c2)C3)cc1`, the figure is > 11.4 µM (inactive); as for `O=c1c(-c2ccc(F)cc2)nc2cnc(Oc3ccccc3)nc2n1Cc1cccs1`, > 11.4 µM (inactive); as for `COc1cccc(Nc2ncc3nc(-c4ccc(Cl)cc4)c(=O)n(C4CC4)c3n2)c1`, > 11.4 µM (inactive).
For the compound `O=c1c(-c2ccc(F)cc2)nc2cnc(Nc3ccccc3)nc2n1C[C@H]1CCCO1`, the Potency was > 11.4 µM (inactive).
Under `CN1CCN(c2ncc3nc(-c4cc(F)cc(F)c4)c(=O)n(-c4ccccc4)c3n2)CC1` stands > 11.4 µM (inactive).
As for `CNc1nc(-c2ccc3c(c2)OCO3)nc2ccccc12`, the figure is 11.4 µM (inactive).
Under `Cc1noc(C)c1-c1nccc(NCc2cccnc2)n1` stands > 11.4 µM (inactive); under `Cc1nc2cnc(OCc3ccccc3)nc2n(C)c1=O`, > 11.4 µM (inactive).
Regarding `CN(Cc1ccco1)c1ncnc2ccc(-c3ccccc3Cl)cc12`, the Potency was > 11.4 µM (inactive).
As for `c1ncc(-c2ccoc2)c(NC2CC2)n1`, the Potency was > 11.4 µM (inactive).
As for `N#CCCn1c(=O)c(-c2cccs2)nc2cnc(OCc3ccccc3)nc21`, the figure is > 11.4 µM (inactive); as for `O=C(c1cnccn1)N1CCC[C@@]2(CCN(Cc3nccs3)C2)C1`, > 11.4 µM (inactive); as for `O=C(Nc1cccc(F)c1)N1CC2(CCN(S(=O)(=O)c3ccccc3)CC2)C1`, > 11.4 µM (inactive).
Regarding `CN1CCN(c2ncc3nc(-c4cccs4)c(=O)n(CCC#N)c3n2)CC1`, the Potency is > 11.4 µM (inactive).
As for `O=c1c(-c2cc(F)cc(F)c2)nc2cnc(N3CCNCC3)nc2n1-c1ccccc1`, the figure is > 11.4 µM (inactive); as for `CN1CCN(c2ncc3ncc(=O)n(C[C@H]4CCCO4)c3n2)CC1`, > 11.4 µM (inactive).
Under `COCCn1c(=O)c(-c2ccc(Cl)cc2)nc2cnc(OC)nc21` stands > 11.4 µM (inactive); under `CC(=O)N1CCC2(CC1)CN(c1ccccc1)C2`, > 11.4 µM (inactive).
As for `COc1ccc(-n2c(=O)c(-c3ccccc3)nc3cnc(N4CCN(C)CC4)nc32)cc1`, the figure is > 11.4 µM (inactive).
